Source: PubChem BioAssay (EPA / NIEHS)
Where “and” joins values, the source holds several entries; their conditions need not be identical. Equal entries are not always repeated. Some structures have more than one record in an assay (separate samples or runs), and their calls can disagree. Calls of active or inactive are those of the source. The calls were made as follows: active = hit-call score of the fitted dose curve at least 0.9, where 1 is the maximum; inactive = score below 0.9.

Assays:
[1] = BSK_MyoF_SRB: Viability Assessment in the BioMAP Diversity Plus: MyoF Assay (AID 2284267); conditions: primary human lung fibroblasts;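 also: total protein by SRB absorbance in parallel cultures as cytotoxicity measure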
Procedure, shortened: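 Human lung fibroblasts, 24 h after chemical dosing; total protein measured by 0.1% sulforhodamine B staining after 10% TCA fixation, read at 560 nm, fitted relative to DMSO baseline.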

[2] = read-out: Matrix Metallopeptidase 1 (MMP1), MMP1 (gene 4312); assay: BSK_MyoF_MMP1: BioMAP Diversity Plus: MyoF Assay for Matrix Metallopeptidase 1 (MMP1) Biomarker Activity (AID 2284268); conditions: primary human lung fibroblasts
Procedure, shortened: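 Lung fibroblast cultures were dosed with test chemicals and, after 24 h, MMP1 levels were measured by ELISA; responses were referenced to DMSO and analysed for increases.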

[3] = read-out: Matrix Metallopeptidase 1 (MMP1), MMP1 (gene 4312); assay: BSK_BF4T_MMP1: BioMAP Diversity Plus: BF4T Assay for Matrix Metallopeptidase 1 (MMP1) Biomarker Activity (AID 2284270); conditions: primary human bronchial epithelial cells with fibroblasts
Procedure, shortened: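 Co-culture of human bronchial epithelial cells and dermal fibroblasts; MMP-1 levels measured by ELISA 24 hours after chemical dosing, relative to DMSO. Cytotoxicity checked in parallel cultures by SRB total-protein staining.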

[4] = read-out: Matrix Metallopeptidase 3 (MMP3), MMP3 (gene 4314); assay: BSK_BF4T_MMP3: BioMAP Diversity Plus: BF4T Assay for Matrix Metallopeptidase 3 (MMP3) Biomarker Activity (AID 2284271); conditions: primary human bronchial epithelial cells with fibroblasts
Procedure, shortened: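 Co-culture of human bronchial epithelial cells and dermal fibroblasts dosed 24 h; MMP-3 measured by ELISA, positive-direction fit versus DMSO. Cytotoxicity tracked by SRB total-protein staining (560 nm) in parallel cultures.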

[5] = read-out: Tissue plasminogen activator (tPA), PLAT (gene 5327); assay: BSK_BF4T_tPA: BioMAP Diversity Plus: BF4T Assay for Tissue plasminogen activator (tPA) Biomarker Activity (AID 2284272); conditions: primary human bronchial epithelial cells with fibroblasts
Procedure, shortened: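 tPA level quantified by ELISA at 24 h post-treatment in bronchial epithelial/dermal fibroblast co-cultures, gain of signal scored against DMSO baseline. Parallel cultures stained with 0.1% SRB (560 nm) to flag overt cytotoxicity.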

[6] = read-out: Plasminogen Activator Inhibitor-1 (PAI1), SERPINE1 (gene 5054); assay: BSK_BF4T_PAI1: BioMAP Diversity Plus: BF4T Assay for Plasminogen Activator Inhibitor-1 (PAI1) Biomarker Activity (AID 2284273); conditions: primary human bronchial epithelial cells with fibroblasts
Procedure, shortened: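 Co-culture of human bronchial epithelial cells and dermal fibroblasts exposed to compound for 24 h. PAI-1 measured by ELISA; activity fitted in positive direction versus DMSO. Parallel SRB staining assessed overt cytotoxicity.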

[7] = BSK_BF4T_SRB: Viability Assessment in the BioMAP Diversity Plus: BF4T Assay (AID 2284274); conditions: primary human bronchial epithelial cells with fibroblasts
Procedure, shortened: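 Co-culture of human bronchial epithelial cells and dermal fibroblasts (BioMAP BF4T) exposed 24 h. Total protein by sulforhodamine B staining (0.1% SRB after 10% TCA fixation, 560 nm) in parallel cultures; fitted vs DMSO.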

[8] = read-out: urokinase Plasminogen Activator (uPA), PLAU (gene 5328); assay: BSK_BF4T_uPA: BioMAP Diversity Plus: BF4T Assay for urokinase Plasminogen Activator (uPA) Biomarker Activity (AID 2284275); conditions: primary human bronchial epithelial cells with fibroblasts
Procedure, shortened: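 Co-culture of human bronchial epithelial cells and dermal fibroblasts; uPA quantified by ELISA 24 hours after dosing, fitted relative to DMSO. Parallel SRB total-protein staining assessed overt cytotoxicity.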

[9] = read-out: Matrix Metallopeptidase 9 (MMP9), MMP9 (gene 4318); assay: BSK_BF4T_MMP9: BioMAP Diversity Plus: BF4T Assay for Matrix Metallopeptidase 9 (MMP9) Biomarker Activity (AID 2284276); conditions: primary human bronchial epithelial cells with fibroblasts
Procedure, shortened: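 Co-culture of human bronchial epithelial cells and dermal fibroblasts dosed for 24 h; MMP-9 quantified by ELISA and fitted upward versus DMSO. Cytotoxicity monitored in parallel cultures by SRB total-protein staining at the biomarker time point.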

[10] = read-out: Interleukin-8 (IL8), CXCL8 (gene 3576); assay: BSK_IMphg_IL8: BioMAP Diversity Plus: IMphg Assay for Interleukin-8 (IL8) Biomarker Activity (AID 2284277); conditions: primary human endothelial cells with macrophages
Procedure, shortened: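 Co-culture of human venular endothelial cells and macrophages exposed to chemicals for 24 h; IL-8 quantified by ELISA and compared against the DMSO baseline, with SRB total-protein staining in parallel cultures for cytotoxicity.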

Measured: AC50

C=CC(=O)OCC(CO)(COC(=O)C=C)COC(=O)C=C
active: [1] 0.642 µM
inactive: [2]

CCC(=O)OCC=Cc1ccccc1
inactive: [1] | [2]

C=C1CC/C=C(\C)CC[C@@H]2[C@@H]1CC2(C)C
active: [1] 28.8 µM | [2] 9.66 µM

c1ccc2c(c1)-c1ccc3ccc4cccc5cc-2c1c3c45
active: [2] 1.33 µM
inactive: [1]

CCOC(=O)C=Cc1ccccc1
inactive: [1] | [2]

CC1(C)[C@H](C=C(Cl)Cl)[C@H]1C(=O)OCc1cccc(Oc2ccccc2)c1
inactive: [1] | [2]

C=C(F)C(=O)OC(C(F)(F)F)C(F)(F)F
inactive: [1] | [2] | [3] | [4] | [5] | [6] | [7] | [8] | [9] | [10]

O=S1(=O)CC(Cl)(Cl)C(Cl)(Cl)C1
active: [1] 2.14 µM | [2] 3.45 µM

CCCCCCCC1CCCC1=O (configuration not stated)
active: [1] 32.4 µM | [2] 32.4 µM

CC(C)Cc1ccc(C(C)C(=O)O)cc1 (configuration not stated)
inactive: [1] | [2]

OCCN1CCOCC1
inactive: [1] | [2]

CC(C)(C)c1cccc(O)c1
inactive: [1] | [2]

CC=CC(=O)C1=C(C)C=CCC1(C)C
inactive: [1] | [2]

Nc1ccc(N)c([N+](=O)[O-])c1
inactive: [1] | [2]

c1ccc(Sc2ccccc2)cc1
active: [1] 34.8 µM | [2] 30.8 µM

O=C(O)C(F)(F)C(F)(F)C(F)(F)C(F)(F)C(F)(F)C(F)(F)C(F)(F)C(F)F
active: [3] 51.9 µM | [5] 4.37 µM and 2.45 µM | [6] 2.94 µM and 2.8 µM
inactive: [1] | [2] | [3] | [4] | [7] | [8] | [9] | [10]

O=C(O)C(F)(F)OC(F)(F)C(F)(F)OC(F)(F)C(F)(F)C(F)(F)C(F)(F)F
active: [4] 12.9 µM and 17.8 µM
inactive: [1] | [2] | [3] | [5] | [6] | [7] | [8] | [9] | [10]

CC1=CC(C)C(C=O)C(C)C1 (configuration not stated) (tested in a mixture with another compound)
inactive: [1] | [2]

O=S(=O)(O)C(F)(F)C(F)(F)OC(F)(F)C(F)(F)F
inactive: [1] | [2] | [3] | [4] | [5] | [6] | [7] | [8] | [9] | [10]
active: [4] 36.9 µM | [10] 41.7 µM

CCCCCCCCCCCCS
active: [1] 20 µM | [2] 5.81 µM

O=C1OC2(c3ccc(O)cc3Oc3cc(O)ccc32)c2ccccc21
inactive: [1] | [2]

CC(=O)OCC=C(C)CCC=C(C)CCC=C(C)C
inactive: [1] | [2]

OCC(F)(OC(F)(F)C(F)(OC(F)(F)C(F)(F)C(F)(F)F)C(F)(F)F)C(F)(F)F (configuration not stated)
active: [1] 2.54 µM and 3.33 µM | [5] 4.28 µM
inactive: [2] | [3] | [4] | [5] | [6] | [7] | [8] | [9] | [10]

CCOC(=O)CCCCCCCCC(=O)OCC
inactive: [1] | [2]

NC(=O)c1c(Cl)cccc1Cl
inactive: [1] | [2]

CC(=O)CCC=C(C)CCC=C(C)C
inactive: [1] | [2]

CC(=O)OC(C)(C)C1CC=C(C)CC1 (configuration not stated)
inactive: [1] | [2]

C=C(C)C(=O)OCCC(F)(F)C(F)(F)C(F)(F)C(F)(F)C(F)(F)C(F)(F)C(F)(F)C(F)(F)F
inactive: [1] | [2] | [3] | [4] | [5] | [6] | [7] | [8] | [9] | [10]

CCCCCCCCCC(=O)OCC
inactive: [1] | [2]

COc1ccccc1NC(=O)CC(C)=O
inactive: [1] | [2]
